# Compound activity (PubChem BioAssay)
# KinaseGlo FLuc: counter-screen: inhibitors of Kinase-Glo firefly luciferase | AID 1379 | Potency, µM (titrated, usually from 38.3 µM), without a hit: at the highest dose activity change, negative = inhibition, most hits filed as inhibitors | 200,000 tested, 0.28% active | Q27757 | Kinase-Glo luciferase, ATP luminescence, 8 min; also: % is scaled to controls: 0 for no effect and ±100 for the full control effect; nearly all actives have a fitted effect of over 60% in size
#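 Luminescence was the read-out, taken after 8-minute incubation at ambient temperature. Luciferase turned over luciferin with 10 uM ATP in imidazole pH 7.2 buffer containing KCl, MgCl2, Tween 20 and BSA.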
# Rab9 promoter act: activates the Rab9 promoter; AID 485297; 320,000 tested, 2.8% active; Potency, µM (top dose mostly 9.22 µM), inactives show at the highest dose activation, negative = inhibition, usual class: activators; Huh7 Rab9 promoter-luciferase reporter, luminescence, 24 h; also: % of control where 0% means no effect; nearly all actives have a fitted effect of over 60% in size
#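 Luminescence from Amplite-detected luciferase (10 minutes, ambient) reports Rab9 promoter activation. Before that, stable Rab9-luciferase Huh7 cells (1500/well, reduced-serum OP-MEM I plus 10% FBS) were exposed to compound for 24 hours at 37C.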
# FLuc counter: inhibits or activates purified firefly luciferase, miR-21 counter-screen. AID 588342. P08659. 360,000 tested, 6.9% active. purified FLuc, Km substrates, luminescence inhibition. Potency, µM (series often up to 57.5 µM), inactives show top-dose activity change, negative = inhibition, actives largely listed as inhibitors;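 also: plate controls were vehicle for no effect and reference inhibitor for full effect; nearly all actives have a fitted effect of over 55% in size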
# Target sequence (P08659 whole entry, looked up): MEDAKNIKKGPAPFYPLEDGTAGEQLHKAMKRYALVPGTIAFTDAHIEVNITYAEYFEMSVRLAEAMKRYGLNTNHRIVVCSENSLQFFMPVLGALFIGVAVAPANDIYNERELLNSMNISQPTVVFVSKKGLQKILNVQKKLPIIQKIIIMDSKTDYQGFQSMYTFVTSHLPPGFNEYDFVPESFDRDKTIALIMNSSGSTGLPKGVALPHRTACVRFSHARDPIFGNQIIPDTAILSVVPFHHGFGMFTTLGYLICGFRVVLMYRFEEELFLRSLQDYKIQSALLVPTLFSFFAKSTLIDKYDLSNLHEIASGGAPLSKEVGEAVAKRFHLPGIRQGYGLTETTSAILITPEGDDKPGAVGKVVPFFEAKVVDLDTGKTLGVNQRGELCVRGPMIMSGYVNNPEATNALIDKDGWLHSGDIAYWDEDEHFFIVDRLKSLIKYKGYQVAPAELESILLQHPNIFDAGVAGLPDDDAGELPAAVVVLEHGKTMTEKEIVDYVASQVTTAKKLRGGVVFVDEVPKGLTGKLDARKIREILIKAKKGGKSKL
#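 Purified P. pyralis luciferase, 10 nM final, with Km-level 10 uM D-luciferin and 10 uM ATP in 50 mM Tris acetate pH 7.5, 10 mM Mg acetate, 0.01% Tween-20, 0.05% BSA; 6-point qHTS titration about 60 µM downward; luminescence read.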
# SMN2 splice up: SMN2 splice variant enhancement. HEK293 SMN2-luciferase splicing reporter, luminescence, 30-36 h. 210,000 tested, 2.8% active. Potency, µM (series often up to 46.1 µM), inactives show at the top dose activity change, positive = activation, actives largely listed as activators; also: % of control where 0% means no effect; nearly all actives have a fitted effect of over 55% in size
#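 HEK293 cells carry an SMN2 […]–luciferase reporter in which exon 7 inclusion puts luciferase in frame. Cells were plated 10-12 h before compound addition, then incubated 30-36 h at 37C. ONE-Glo luminescence was read; sodium butyrate at 4.5 mM final served as control.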
# ELG1 genotox: induces genotoxicity in HEK293T cells with luciferase-tagged ELG1; 330,000 tested, 1.3% active; Potency, µM (series often up to 46 µM), inactives show at the highest dose activity change, positive = activation, actives largely listed as activators; HEK293T ELG1-luciferase reporter, luminescence, 16 h; also: % of control where 0% means no effect; nearly all actives have a fitted effect of over 60% in size
#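 Quantitative HTS format in 1536-well plates. HEK293T ELG1-luciferase reporter cells receive test compound and are incubated 16 hr at 37 °C, 5% CO2; ONE-Glo added, 30 min room temperature, then luminescence read.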
# NPC1 promoter act: activates the NPC1 promoter; Huh7 NPC1 promoter luciferase reporter, 24 h; Potency, µM (titrated, usually from 9.22 µM), without a hit: at the top dose activation, most hits filed as activators; 320,000 tested, 2.4% active; AID 485313; also: % of control where 0% means no effect; nearly all actives have a fitted effect of over 60% in size
#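 Luminescence read-out of NPC1 promoter-driven luciferase in stably transfected Huh7 cells; compounds delivered in DMSO and left 24 h at 37C, 5% CO2, qHTS titration format.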
# Active calls of the source: *; u = inconclusive; x = no result shown. This is a sample that favours compounds with a hit; in the whole collection about 7.5% have one here. Calls follow the shape of the dose curve; as a rule, active = well fitted curve in the direction sought with a large enough effect; inconclusive = small, poorly fitted or top-dose-only effect, or another doubt; inactive = no such curve, though single readings can be large; an effect the other way counts as inactive or inconclusive. Potency is read from the fitted curve at half-maximal effect.
SMILES,KinaseGlo FLuc,Rab9 promoter act,FLuc counter,SMN2 splice up,ELG1 genotox,NPC1 promoter act
O=[N+]([O-])c1cccc(/C=N/N=C\c2ccccc2)c1,x,-2%,3.4µM*,x,8%,2%
COc1ccc(CNc2ccc(S(=O)(=O)N3CCN(C)CC3)cn2)cc1OC,x,-5%,1%,x,1%,-3%
CN(CC(=O)Nc1ccc(F)c(F)c1F)C(=O)CCCSc1nc2ccccc2[nH]1,x,8%,-2%,x,3%,0%
CCOC(=O)C1CCN(C(=O)C2CCN(c3nc4ccc(OC)cc4s3)CC2)CC1,-1%,-11%,15µM*,-45%,-10%,-8%
CC1(C)Cc2c(sc(NC(=S)NC(=O)c3ccccc3)c2C(=O)O)CO1,-2%,7%,u,2%,-1%,2%
COc1ccccc1CN1CC[C@@]2(CCCN(C(=O)c3cccn3C)C2)C1,-4%,x,x,-20%,x,x
Cc1cc(C)c2c(CC(=O)Nc3ccc(S(=O)(=O)N4CCCC(C)C4)cc3)coc2c1 (configuration not stated),x,x,-3%,14%,x,x
Cc1ccc(C2=NNC(C(O)C(O)C(O)C(O)CO)S2)cc1 (configuration not stated),0%,12%,21µM*,-29%,u,2%
COc1ccc(-c2cn3cccc(C)c3n2)cc1F,u,2.5µM*,6µM*,5.6µM*,4.6µM*,u
Cc1ccc(-c2cc(C(=O)N3CCc4ccccc4C3)[nH]n2)cc1C,x,-1%,-11%,x,14%,13%
O=C(O)C/C(=C\c1cccc(NC(=O)c2ccccc2Cl)c1)c1nc2ccccc2s1,x,2%,u,x,4%,-2%
NC(=O)C1CCN(C(=O)c2ccc(NC(=O)c3nsc4ccccc34)cc2)CC1,x,x,1.7µM*,x,x,x
COCC(=O)Nc1cc(C(=O)NCCc2ccccc2)ccc1Cl,1%,2µM*,u,0.63µM*,u,1.8µM*
CC(C)(C)OC(=O)C[C@@H]1C/C=C\C[C@@H](CC(=O)N(CCO)Cc2ccccc2)C(=O)N2CCC[C@@H]2COC1=O,x,x,x,x,-3%,x
C/C(=N\NC(=O)CSc1nc2ccccc2o1)c1ccc(O)cc1,1%,3%,17µM*,10%,9%,1%
COc1ccc(NC(=O)CCc2nc3cccnc3n2-c2ccccc2)c(OC)c1,x,x,-8%,2%,x,x
N#Cc1c(/N=C/C=C/c2ccccc2)sc2c1CCCC2,-3%,u,6.7µM*,-11%,6%,23%
O=C(CSc1nnc(-c2ccccc2)c(-c2ccccc2)n1)NC1CCS(=O)(=O)C1 (configuration not stated),-3%,-7%,-2%,3%,-5%,5%
COc1cccc2cc(-c3nc4sc5c(c4c(=O)[nH]3)CCC(C(C)(C)C)C5)c(=O)oc12 (configuration not stated),x,x,-16%,x,x,x
N#CCC(=O)N/N=C\c1cccc(OC/C=C/c2ccccc2)c1,x,u,13µM*,x,u,0.56µM*
CC(C)CCNC(=O)CCc1nnc2ccc(N3CCC(C)CC3)nn12,x,-9%,0%,x,-5%,-3%
Cc1ccc(/C=N/NC(=O)c2ccc(-n3cccc3)cc2)o1,x,8%,-2%,x,1%,1%
Cc1cc(C(=O)CSc2nnnn2-c2ccc(Cl)cc2)c(C)n1CC1CCCO1 (configuration not stated),2%,-2%,6%,-8%,13%,-3%
NC(=O)C1CC(=O)N(c2ccc(OCC(=O)Nc3ccccc3F)cc2)C1 (configuration not stated),x,2.2µM*,17µM*,x,u,u
O=C(CCSc1ccccn1)c1ccccc1,-3%,-2%,6µM*,3%,-2%,-1%
SMILES,KinaseGlo FLuc,Rab9 promoter act,FLuc counter,SMN2 splice up,ELG1 genotox,NPC1 promoter act
O=C(NC(=S)N1CCOCC1)c1cc2ccccc2o1,-25%,27%,-12%,x,10%,8%
CC1CCN(C(=O)CSc2nc3ccccc3[nH]2)CC1,0%,3.2µM*,24µM*,16µM*,u,2.5µM*
Cc1c(C(=O)NCc2ccc(Cl)cc2)sc2nc3n(c(=O)c12)CCC3,x,x,-11%,x,x,x
Cc1nnsc1-c1nc2ccccc2[nH]1,-4%,0%,-8%,-15%,0%,6%
CC(=O)Nc1ccc(-c2csc(NC(=O)C3CC(=O)N(c4ccc5c(c4)OCCO5)C3)n2)cc1 (configuration not stated),x,2%,-17%,x,-6%,-1%
O=C(O)c1cccc(NC(=S)NCc2ccccc2)c1,0%,u,15µM*,x,2%,16%
CC(C)(C)c1ccc(-c2nnc(NC(=O)c3ccccc3)s2)cc1,-1%,u,1.7µM*,2%,3%,u
CCC(CC)C(=O)Nc1ccc2nc(SCC(=O)N3CCOCC3)sc2c1,x,x,-10%,x,x,x
CN(C(=O)c1ccccn1)c1nnc(-c2cnccn2)s1,x,u,11µM*,x,u,u
COc1cc(/C=N/Nc2nc3ccccc3s2)ccc1OC(=O)c1ccccc1F,7%,u,u,u,6.5µM*,24%
O=[N+]([O-])c1ccccc1OCCCOc1cccc2cccnc12,x,u,6.7µM*,x,u,u
Cc1cc(C(=O)Nc2ccc3c(c2)OCCO3)c2ccccc2n1,9%,2%,-3%,-18%,8%,1%
COc1cccc(/C=N/Nc2ncnc(Cl)c2N)c1O,-5%,-24%,9.5µM*,x,13µM*,-15%
COC(=O)CSc1nc2sc3c(c2c(=O)n1-c1ccccc1C)CC(C)(C)OC3,x,x,-2%,-15%,x,x
Cc1c(CN2CCCC(CO)(Cc3cccc(Cl)c3)C2)cnn1C (configuration not stated),-1%,-3%,2%,x,-2%,2%
Cc1cc(N/N=C/c2cccc(F)c2)nc(NCc2ccccc2)n1,x,4%,12µM*,x,-1%,1%
CCCOc1ccccc1/C=C(\C#N)C(=O)Nc1cccnc1,x,28%,19µM*,x,u,8%
COc1cccc(OC)c1C(=O)N1CCNCC1,x,0%,1%,x,-1%,1%
O=C(Nc1nc(-c2ccc3c(c2)OCO3)cs1)C1CC1,1%,3.5µM*,12µM*,11µM*,16µM*,u
CCOC(=O)c1sc2ncn(CC(=O)Nc3ccc(OCC)cc3)c(=O)c2c1C,x,x,2%,-6%,x,x
Cc1cccc(C)c1NC(=O)CN(c1ccccn1)S(=O)(=O)c1ccc(F)cc1,-2%,-1%,-1%,-8%,-2%,-9%
Cc1ccc2c(=O)cc(C(=O)Nc3ccc(S(=O)(=O)N(C)c4ccccc4)cc3)oc2c1C,x,x,-3%,1%,x,x
